# Reference: PubChem BioAssay AID1961 (Sanford-Burnham Center for Chemical Genomics, 2009)
# “And” between values parts separate entries of the source, which are not always exact repeats. Identical values can stand only once. Screen size: about 290,000 compounds; about 140 (0.048%) were called active.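 The calls were made as follows: active = activation above 40% with more than 50 cells counted in the well; inconclusive = wells holding fewer than 50 cells, flagged as toxic or sparse; inactive = the rest.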 The list comes from a sample in which actives are over-represented; it also holds similar structures and randomly drawn compounds.
# Assays:
# [1] = selective activators of receptor GPR55 – imaging, U2OS cells, beta-arrestin-GFP redistribution, primary screen (AID 1961); settings: measured here: cytotoxicity, cells analyzed, at 10 µM;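 also: U2OS osteosarcoma cells stably expressing GPR55 and beta-arrestin-GFP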;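 as to activation: plate controls were DMSO negative control for no effect and LPI positive control for full effect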
# [2] = molecular target: G-protein coupled receptor 55 (Homo sapiens) (UniProt Q9Y2T6); assay: as above; settings: at 10 µM, stronger effect = higher value
# Chain of G-protein coupled receptor 55 (Homo sapiens) (Q9Y2T6 whole entry, looked up): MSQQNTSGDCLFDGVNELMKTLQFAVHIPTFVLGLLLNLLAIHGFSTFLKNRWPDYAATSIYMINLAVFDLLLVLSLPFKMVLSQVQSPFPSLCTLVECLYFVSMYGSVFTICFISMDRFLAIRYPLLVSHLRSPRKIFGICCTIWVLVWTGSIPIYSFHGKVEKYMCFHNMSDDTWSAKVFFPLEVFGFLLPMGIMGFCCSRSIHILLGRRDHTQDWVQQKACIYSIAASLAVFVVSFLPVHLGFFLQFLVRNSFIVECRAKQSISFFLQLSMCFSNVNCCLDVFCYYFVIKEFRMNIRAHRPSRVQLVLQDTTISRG
SMILES,cell count [1],activation [2]
CCCc1nnc2n1N=C(c1ccc(-c3cc(Cl)ccc3Cl)o1)CS2,356 cells,142% (active)
O=c1oc2ccccc2c(NCc2ccc(Cl)cc2)c1[N+](=O)[O-],384 cells,-0.3% (inactive)
Cc1ccccc1OCc1n(CC(=O)OC2CC(C)CCC2C(C)C)c2ccccc2[n+]1C (stereo unspecified),276 cells and 236 cells,68% (active)
Cc1cccc2cc3c(N)c(C(=O)N4CCc5ccccc54)sc3nc12,347 cells,44.1% (active)
Nc1cccnc1Sc1ccc(Cl)cc1,377 cells,0% (inactive)
CCOc1ccc(/C=N/NC(=O)C(C)N(c2ccc(OC)cc2)S(C)(=O)=O)cc1OCC (stereo unspecified),265 cells,0.6% (inactive)
c1ccc(-c2cnn3c(-c4ccccc4)c(-c4ccccc4)nc3n2)cc1,310 cells,42.5% (active)
CC(C)OCC(O)Cn1c(N2CCCC2)nc2c1c(=O)[nH]c(=O)n2C (stereo unspecified),350 cells,-0.2% (inactive)
O=C(COC(=O)/C=C/c1cccc(Cl)c1)NCCc1ccc(Cl)cc1Cl,315 cells,0% (inactive)
Cc1ccccc1NC(=O)NC1CCCCC1C (stereo unspecified),353 cells,0.4% (inactive)
COc1cccc(CNC(=O)c2cccc(S(=O)(=O)N3CCN(C)CC3)c2)c1,306 cells,0% (inactive)
Cc1nn2c(N3CCCC3)c3c(nc2c1-c1ccccc1)CCC3,363 cells,0% (inactive)
CCCN1C(=O)/C(=C/c2c(NCCCOCC)nc3c(C)cccn3c2=O)SC1=S,462 cells,5.7% (inactive)
COc1ccccc1NS(=O)(=O)c1cc([N+](=O)[O-])ccc1N/N=C/c1sc(N2CCOCC2)nc1-c1ccccc1,331 cells,48.8% (active)
CC(C)Cn1c(N)c(C(=O)COC(=O)c2cc(-c3ccco3)nc3ccccc23)c(=O)n(C)c1=O,285 cells,-0.1% (inactive)
COc1cccc(-n2c(SCC(=O)Nc3cc(C)on3)nc3ccccc3c2=O)c1,336 cells,0.5% (inactive)
c1ccc(-c2cnn3nnnc3n2)cc1,327 cells,0.2% (inactive)
CC(C)(C)C1=CC(=O)C(=O)C(C(C)(C)C)=C1,346 cells,138% (active)
O=C(NCc1ccc(F)cc1)C(=O)NCC1OCCCN1S(=O)(=O)c1cccs1 (stereo unspecified),348 cells,-0.1% (inactive)
Clc1ccc(OCc2cn3ccccc3n2)c2ncccc12,448 cells,-0.1% (inactive)
COc1ccccc1C(=O)NC(=S)/C=C1/N(C)c2ccccc2C1(C)C,278 cells,91% (active)

SMILES,cell count [1],activation [2]
CCOc1ccc2nc(SCC(=O)N3c4ccccc4Sc4ccccc43)c(C#N)cc2c1,304 cells,112% (active)
Cc1cccc2nc(COc3ccc4ccccc4c3Br)cn12,340 cells,0.4% (inactive)
CCOC(=O)N1CCN(c2c(NCCCOC(C)C)c(=O)c2=O)CC1,327 cells,-0.1% (inactive)
Cc1nn(C)c(C)c1CNC(=O)c1cc2n(n1)C(C(F)(F)F)CC(c1cccs1)N2 (stereo unspecified),389 cells,0.1% (inactive)
Cc1ccc(SC[C@H](CC(C)C)N2CCN(CCc3ccccc3)CCC2=O)cc1,305 cells,193% (active)
Cc1nnnn1/C(=C\c1ccccc1)C(=O)OCC(=O)NC(C)(C)C,301 cells,-0.3% (inactive)
Cc1nc2ccc(NC(=O)CCC3CCCC3)cc2s1,329 cells,-0.1% (inactive)
CN(C)c1ccc(/C=C/C(=O)c2ccccc2O)cc1,238 cells,0.1% (inactive)
CC1CCC(C(C)C)C(OC(=O)Cn2c(-c3ccc(Br)cc3)[n+](C)c3ccccc32)C1 (stereo unspecified),411 cells and 208 cells,103% (active) and 106% (active)
Cc1cccc(N(CC(=O)Nc2c(C)n(C)n(-c3ccccc3)c2=O)S(C)(=O)=O)c1C,361 cells,0% (inactive)
COc1ccc(S(=O)(=O)NCCSC(C)(C)C)cc1Cl,346 cells,-0.1% (inactive)
O=c1cnnc(SCc2ccc([N+](=O)[O-])cc2)[nH]1,243 cells,0.2% (inactive)
O=[N+]([O-])c1ccc(N/N=C/c2sc(N3CCOCC3)nc2-c2ccccc2)c(S(=O)(=O)Nc2ccccc2Cl)c1,413 cells,22.5% (inactive)
CC(=O)N1CC=C2C(C#N)=C(N)C(C#N)(C#N)C(C)C2C1 (stereo unspecified),315 cells,-0.2% (inactive)
CNC(=O)CSc1nnc(-c2cccs2)o1,345 cells,0.3% (inactive)
COc1cc(/C=C/c2cc(OC(C)=O)c3ccccc3n2)c(OC(C)=O)c([N+](=O)[O-])c1,366 cells,0.2% (inactive)
CCOc1ccc2nc(SCC(=O)N3c4ccccc4Sc4ccccc43)sc2c1,319 cells,16.7% (inactive)
CC(C)c1ccc(/C=C/C(=O)NC2=NCCS2)cc1,384 cells,0% (inactive)
O=S(=O)(c1cccc(-c2nn3c(-c4ccncc4)nnc3s2)c1)N1CCOCC1,342 cells,-0.2% (inactive)
Cc1cccc(NS(=O)(=O)c2cc([N+](=O)[O-])ccc2C)n1,419 cells,-0.1% (inactive)
CC(=O)c1c(C)[nH]c(C(=O)NCCc2c[nH]c3ccccc23)c1C,348 cells,-0.1% (inactive)

SMILES,cell count [1],activation [2]
CCN(CC)S(=O)(=O)c1ccc(N2CCOCC2)c(NCC(=O)Nc2ccc(F)cc2)c1,259 cells,-0.1% (inactive)
O=C(NCCN1CCOCC1)c1cc(-c2ccco2)on1,315 cells,-0.1% (inactive)
COc1ccc2cc(CCNC(=O)C3CCCC3)c(=O)[nH]c2c1,307 cells,-0.1% (inactive)
CCc1nn(CC(=O)NCCc2ccc(Cl)cc2)c(=O)c2cccn12,343 cells,0% (inactive)
Cc1cccc(OCc2n(CC(=O)OC3CC(C)CCC3C(C)C)c3ccccc3[n+]2C)c1 (stereo unspecified),339 cells,81.2% (active)
Cc1ccc(S(=O)(=O)NC2=C(N3CCN(c4ccccc4F)CC3)C(=O)c3ccccc3C2=O)cc1,421 cells,-0.1% (inactive)
O=C(O)c1cccc(CSc2ncn[nH]2)c1,346 cells,0.4% (inactive)
CCn1nc(C)c(CN2CCC(C(=O)Nc3cccc(-c4cccc(Cl)c4)c3)CC2)c1C,372 cells,0% (inactive)
Cn1c(=O)c(C(=O)COC(=O)c2cc(-c3ccco3)nc3ccccc23)c(N)n(CC2CC2)c1=O,375 cells,59.6% (active)
CCc1ccccc1NC(=O)c1ccc(-c2csc(C)n2)cc1,398 cells,-0.1% (inactive)
O=C(CC1CCCCC1)Nc1ccccc1-c1ccccc1,361 cells,-0.4% (inactive)
COc1cc(C2CC(c3ccccc3)=NN2c2ccccc2)ccc1OCC(=O)O (stereo unspecified),329 cells,0.9% (inactive)
Cc1nnc(SC(C)C)n(N)c1=O,256 cells,-1.1% (inactive)
Cc1ccc(C(=O)NC2(C(F)(F)F)NC(=O)N(c3ccc(Cl)cc3)C2=O)cc1 (stereo unspecified),333 cells,-0.3% (inactive)
CCOC(=O)CS(=O)(=O)c1nc(-c2ccc(F)cc2)cc(C(F)(F)F)n1,353 cells,16.3% (inactive)
COc1ccc(Cl)cc1NC(=O)CSc1nnc(COc2ccccc2)n1C,350 cells,0.2% (inactive)
CCCCCCCCCCOC(=O)Cn1c(COc2ccccc2C)[n+](C)c2ccccc21,386 cells,17.1% (inactive)
CCOC(=O)Cn1c(CN2CCN(C(c3ccccc3)c3ccccc3)CC2)nc2c1c(=O)n(C)c(=O)n2C,284 cells,0.3% (inactive)
Cc1ccc(SC[C@H](Cc2ccccc2)N2CCN(CCc3ccccc3)CCC2=O)cc1,347 cells,-0.1% (inactive)
COc1ccc(-c2cc(C(F)(F)F)nc(SCC(=O)Nc3ccc4c(c3)OCO4)n2)cc1,399 cells,-0.2% (inactive)
O=C(O)c1ccc(NC(=O)c2ccc3c(c2)C(=O)N(c2ccccc2)C3=O)cc1,374 cells,-0.1% (inactive)

SMILES,cell count [1],activation [2]
S=C(NCCc1ccccc1)N1CCN(C2CCCCC2)CC1,462 cells,-0.1% (inactive)
Cc1sc2nc(CSc3nc4ccccc4c(=O)n3CCCN3CCOCC3)[nH]c(=O)c2c1C,341 cells,-0.1% (inactive)
C(=C\c1ccco1)/C1=NN(c2ccccc2)C(c2ccco2)C1 (stereo unspecified),324 cells,27.4% (inactive)
O=C(NCc1ccccc1F)C1CCCN(C(=O)NC2CCCCC2)C1 (stereo unspecified),299 cells,-0.1% (inactive)
CC(NC(=O)Cn1nc(C(F)(F)F)c2c1CCC2)c1ccccc1 (stereo unspecified),371 cells,-0.2% (inactive)
CCOc1ccc(NC(=O)C2CC(=O)N(c3cc(C)cc(C)c3)C2)cc1 (stereo unspecified),314 cells,-0.1% (inactive)
CCN(CC)C(=O)CSc1nnc(-c2ccccc2)n1-c1ccccc1,281 cells,0.2% (inactive)
CC1(C)CC(NC(=O)c2c(N)no[n+]2[O-])CC(C)(C)N1,241 cells,-0.3% (inactive)
CC1CCC(C(C)C)C(OC(=O)Cn2c(-c3ccccc3)[n+](C)c3ccccc32)C1 (stereo unspecified),252 cells and 322 cells,-0.3% (inactive)
Cc1ccc(NC(=O)CS(=O)CC(=O)NC23CC4CC(CC(C4)C2)C3)cc1 (stereo unspecified),322 cells,0% (inactive)
COc1cc2c3nnc(-c4ccccc4)c-3cn(Cc3ccc(F)cc3)c2cc1OC,393 cells,1.3% (inactive)
CC(C)(C)NC(=O)COC(=O)c1cc(Br)ccc1Cl,284 cells,-0.3% (inactive)
Nc1c(-c2ccccc2)c(CSc2nc3ccccc3[nH]2)nn1-c1ccc(C(=O)O)cc1,311 cells,-0.2% (inactive)
CCOc1cccc(-c2nnc3n2N=C(c2cc(OC)ccc2OC)CS3)c1,276 cells,100% (active)
COc1cc2c3nnc(-c4ccc(F)cc4)c-3cn(Cc3ccccc3F)c2cc1OC,274 cells,76.7% (active)
Cc1ccc(CNC(=O)CCS(=O)(=O)c2ccc3c(c2)NC(=O)CO3)cc1,376 cells,-0.2% (inactive)
COc1ccccc1N1CCN(C2CCN(C(=O)COc3ccccc3)CC2)CC1,401 cells,-0.1% (inactive)
CCC1(C)Cc2c(sc3c2c(=O)n(C)c2nnc(SCCc4ccccc4)n32)CO1 (stereo unspecified),322 cells,-0.2% (inactive)
COc1cccc(NS(=O)(=O)c2ccc3c(c2)NC(=O)C(C)C(=O)N3)c1 (stereo unspecified),385 cells,-0.1% (inactive)
CCOc1ccccc1C(=O)Oc1ccc2ccc(=O)oc2c1,397 cells,0.9% (inactive)
